Most compounds without a hit are left out; they make up all but 7.4% or so of the library.
NPC1 promoter act – NPC1 promoter activation. Huh7 NPC1 promoter luciferase reporter, 24 h. Potency, µM (highest dose often 9.22 µM), for the others: at the highest dose activation, usual class: activators. 320,000 compounds, 2.4% hits. AID 485313; further: % of control where 0% means no effect; nearly all actives have a fitted effect of over 60% in size
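Cells: Huh7 expressing luciferase under the NPC1 promoter, 1500/well. Seeded 2 h, compound added, incubated 24 h at 37 °C. Luciferase reagent, 10 min ambient, then luminescence.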
SMN2 splice up – enhancers of SMN2 splice variant expression; HEK293 SMN2-luciferase splicing reporter, luminescence, 30-36 h; Potency, µM (top dose mostly 46.1 µM), for the others: at the top dose activity change, positive = activation, usual class: activators; 210,000 compounds, 2.8% hits; further: % of control where 0% means no effect; nearly all actives have a fitted effect of over 55% in size
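HEK293 cells carry an SMN2 […]–luciferase reporter in which exon 7 inclusion puts luciferase in frame. Cells were plated 10-12 h before compound addition, then incubated 30-36 h at 37C. ONE-Glo luminescence was read; sodium butyrate at 4.5 mM final served as control.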
Rab9 promoter act – Rab9 promoter activation. AID 485297. 320,000 compounds, 2.8% hits. Potency, µM (highest dose often 9.22 µM), for inactives: at the top dose activation, negative = inhibition, hits mostly activators. Huh7 Rab9 promoter-luciferase reporter, luminescence, 24 h; further: % of control where 0% means no effect; nearly all actives have a fitted effect of over 60% in size
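Luminescence from Amplite-detected luciferase (10 minutes, ambient) reports Rab9 promoter activation. Before that, stable Rab9-luciferase Huh7 cells (1500/well, reduced-serum OP-MEM I plus 10% FBS) were exposed to compound for 24 hours at 37C.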
ELG1 genotox – induces genotoxicity in HEK293T cells with luciferase-tagged ELG1 | HEK293T ELG1-luciferase reporter, luminescence, 16 h | Potency, µM (highest dose often 46 µM), inactives show at the top dose activity change, positive = activation, actives largely listed as activators | 330,000 compounds, 1.3% hits | AID 504466; further: % of control where 0% means no effect; nearly all actives have a fitted effect of over 60% in size
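Genotoxic stress is detected as increased luminescence from luciferase-tagged ELG1 in HEK293T cells, measured with ONE-Glo after a 16 hr treatment at 37 °C.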
FLuc modulator – counter-screen for miR-21 project: firefly luciferase inhibitors or activators; P08659; purified FLuc, Km substrates, luminescence inhibition; Potency, µM (series often up to 57.5 µM), inactives show top-dose activity change, negative = inhibition, hits mostly inhibitors; 360,000 compounds, 6.9% hits; AID 588342;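 further: plate controls were vehicle for no effect and reference inhibitor for full effect; nearly all actives have a fitted effect of over 55% in size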
Target sequence (P08659 whole entry, looked up): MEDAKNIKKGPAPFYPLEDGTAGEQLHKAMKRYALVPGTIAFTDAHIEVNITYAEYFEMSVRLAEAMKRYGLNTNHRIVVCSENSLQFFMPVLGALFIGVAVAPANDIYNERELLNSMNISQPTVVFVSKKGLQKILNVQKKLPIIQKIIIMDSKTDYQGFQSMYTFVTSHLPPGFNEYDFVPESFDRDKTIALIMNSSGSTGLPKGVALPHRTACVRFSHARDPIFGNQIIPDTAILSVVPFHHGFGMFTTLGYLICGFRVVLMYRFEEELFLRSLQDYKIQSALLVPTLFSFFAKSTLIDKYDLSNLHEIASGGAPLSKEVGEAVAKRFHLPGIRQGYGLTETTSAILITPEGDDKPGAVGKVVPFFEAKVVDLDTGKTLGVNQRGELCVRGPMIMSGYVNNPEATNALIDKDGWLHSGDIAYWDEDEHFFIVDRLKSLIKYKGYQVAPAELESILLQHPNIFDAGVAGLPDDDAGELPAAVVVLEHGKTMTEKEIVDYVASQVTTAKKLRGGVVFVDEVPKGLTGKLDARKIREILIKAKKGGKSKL
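Biochemical qHTS of compounds, final roughly 60 µM downward over six points, against 10 nM purified firefly luciferase using Km concentrations of substrates (10 uM D-luciferin, 10 uM ATP) in Tris acetate pH 7.5 buffer; luminescence output.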
Starred values were filed as active, the others as inactive; u = inconclusive; x = no result shown; [ ] = remark or other dose. The call rests on the fitted dose curve; in most records, active means well fitted curve in the direction sought with a large enough effect; inconclusive means small, poorly fitted or top-dose-only effect, or another doubt; inactive means no such curve, though single readings can be large; an effect the other way counts as inactive or inconclusive. Potency means the concentration at half of the fitted maximal effect.

SMILES	NPC1 promoter act	SMN2 splice up	Rab9 promoter act	ELG1 genotox	FLuc modulator
Cc1ccc(OCC(=O)Nc2ccccc2-c2ccccc2)cc1	u	u	u	u	15µM*
Cc1ccc(Cl)cc1NC(=O)CSC1=Nc2ccccc2C2=NC(Cc3ccccc3)C(=O)N12 (stereo not drawn)	x	x	x	x	6%
Cc1ccc(NC(=S)NNC(=O)c2ccco2)cc1	-1%	11µM*	u	1%	u
Cc1ccc(NC(=O)CCCc2ccccc2)nc1	u	16µM*	4µM*	u	17µM*
COc1ccc(-c2noc(-c3ccc(N4CCCC4)c([N+](=O)[O-])c3)n2)cc1OC	x	x	x	x	-17%
COc1ccc2cc3cc(C(=O)NC4CC4)sc3nc2c1	0.45µM*	x	0.32µM*	u	0.67µM*
COc1ccccc1-c1nc(-c2ccc(Br)cc2)no1	u	16µM*	5µM*	3.7µM*	4.8µM*
c1csc(-c2cnc3ccccc3n2)c1	4µM*	u	u	u	11µM*
CSc1cccc(NC(=O)Nc2ccccc2OCc2cc(=O)n3cc(C)ccc3n2)c1	x	x	x	x	3µM*
CC1CCCCN1S(=O)(=O)c1ccc(C(=O)Nc2sccc2C(N)=O)cc1 (stereo not drawn)	u	20µM*	u	u	21µM*
NC(=O)c1ccsc1NC(=O)COC(=O)c1cc(=O)[nH]c2ccccc12	0%	x	9%	u	2%
CSc1nc(-c2ccc(Cl)cc2)nn1S(=O)(=O)c1ccc(Cl)cc1	26%	11µM*	3.5µM*	u	-19%
CCN(CC)S(=O)(=O)c1cccc(NC(=O)COc2ccc(Cl)cc2Br)c1	0%	-37%	-3%	-1%	21µM*
COc1ccccc1NS(=O)(=O)c1cc(NC(=O)COc2ccccc2F)ccc1N1CCOCC1	x	x	x	-2%	x
COc1ccc(Cc2nc3ccccc3n2CC(=O)N/N=C/c2ccccc2)cc1OC	-2%	-6%	0%	-3%	-2%
COC(=O)c1ccc(NC(=O)CC2C(=O)N(c3cccc(F)c3)C(=O)N2CC(C)C)cc1 (stereo not drawn)	x	-6%	x	x	0%
O=C(c1ccc(F)cc1)n1nc(-c2cccnc2)nc1NCc1ccc(F)cc1	x	15%	x	x	-2%
COc1ccccc1NC(=O)c1ccc2nsnc2c1	u	x	4µM*	u	15µM*
O=C(Nc1ccc2c(c1)CCC2)Nc1ccccc1F	0.45µM*	x	0.63µM*	0.41µM*	0.67µM*
Cc1cccc(NCc2ccc(N(C)C)cc2)n1	u	x	u	18µM*	11µM*
COC(=O)c1c(C)[nH]c(C=O)c1-c1ccccc1	27%	x	u	u	13µM*
O=c1cc(-c2ccc(OCc3ccccc3)cc2)oc2cc(OCc3ccccc3)cc(OCc3ccccc3)c12	x	x	x	7%	x
O=C1CCCC(O)=C1N=Nc1ccc(C(=O)O)cc1	0%	x	2%	-4%	-2%
COc1cc(NC(=O)CCCN2C(=O)CCn3nc(-c4cn(C)c5ccccc45)cc32)cc(OC)c1	x	x	x	x	-2%
Cc1ccsc1/C=N\Nc1cn[nH]c(=O)c1Cl	6%	0%	3%	21µM*	-20%
SMILES	NPC1 promoter act	SMN2 splice up	Rab9 promoter act	ELG1 genotox	FLuc modulator
Cc1nc2c(C(=O)NC(C)c3ccccc3)cnn2c(C)c1Cc1ccccc1 (stereo not drawn)	x	x	x	x	-8%
CC(C(=O)OCC(=O)Nc1ccc(S(N)(=O)=O)cc1)N1C(=O)c2ccccc2C1=O (stereo not drawn)	x	x	x	3%	x
COc1ccccc1OCCNC(=O)C(CCSC)NS(=O)(=O)c1ccccc1F (stereo not drawn)	0%	x	-4%	0%	-1%
Cc1ccc(NC(=O)C(C)Sc2nc3c(c(=O)[nH]2)CCCC3)cc1Cl (stereo not drawn)	x	x	x	x	-1%
Cc1ccc2nc(-c3ccncc3)c(Nc3ccccc3)n2c1	-1%	18µM*	0%	-1%	0%
COc1ccc(OCCC(=O)N2CCOCC2)cc1	5%	11%	0%	3%	0%
